# This is a sample that favours compounds with a hit; in the whole collection about 1.6% have one here.
# KCNQ2 enhance: KCNQ2 (rat) channel potentiation. CHO-K1 KCNQ2, FluxOR thallium flux fluorescence; hits give high values. B-score at 10 µM. hit rate 0.54% among 310,000. AID 2239;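 active = fluorescence ratio B-score at least 3 SD of library B-scores, with initial fluorescence B-score within 3 of them, cut at about 5.3 in these data; same plate scores as AID 2156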;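 note: B-score of peak minus minimum over baseline fluorescence ratio after K+ and Tl+ stimulus; positive B-score means potentiation of KCNQ2 with more thallium influx and brighter signal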
# Target sequence (O88943 whole entry, looked up): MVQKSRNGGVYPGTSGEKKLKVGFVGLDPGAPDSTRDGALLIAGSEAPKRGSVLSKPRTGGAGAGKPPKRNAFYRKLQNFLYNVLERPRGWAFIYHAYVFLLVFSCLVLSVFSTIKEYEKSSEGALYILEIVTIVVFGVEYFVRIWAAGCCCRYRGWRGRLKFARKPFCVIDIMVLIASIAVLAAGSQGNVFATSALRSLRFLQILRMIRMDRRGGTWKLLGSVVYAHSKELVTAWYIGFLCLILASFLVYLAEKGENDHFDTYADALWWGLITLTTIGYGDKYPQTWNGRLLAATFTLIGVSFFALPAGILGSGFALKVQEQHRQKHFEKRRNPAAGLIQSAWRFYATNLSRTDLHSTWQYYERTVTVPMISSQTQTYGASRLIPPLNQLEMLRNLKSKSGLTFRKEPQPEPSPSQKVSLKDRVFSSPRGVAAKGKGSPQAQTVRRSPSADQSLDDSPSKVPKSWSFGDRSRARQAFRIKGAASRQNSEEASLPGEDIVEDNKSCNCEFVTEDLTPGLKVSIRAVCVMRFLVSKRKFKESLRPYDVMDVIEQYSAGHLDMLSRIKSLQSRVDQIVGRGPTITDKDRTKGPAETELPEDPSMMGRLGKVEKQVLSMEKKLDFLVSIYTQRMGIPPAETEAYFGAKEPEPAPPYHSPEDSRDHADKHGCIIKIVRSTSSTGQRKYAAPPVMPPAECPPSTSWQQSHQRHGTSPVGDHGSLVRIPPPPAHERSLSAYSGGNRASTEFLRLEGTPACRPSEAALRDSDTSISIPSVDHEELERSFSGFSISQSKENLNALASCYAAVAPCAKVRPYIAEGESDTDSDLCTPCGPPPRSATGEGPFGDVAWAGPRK
# KCNQ2 block: blocks the rat KCNQ2 potassium channel | O88943 | CHO-K1 KCNQ2, FluxOR thallium flux, 20 min; hits give low values | B-score at 10 µM | hit rate 1.1% among 310,000 | AID 2156;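 active = fluorescence ratio B-score at most minus 3 library SDs, with starting brightness B-score within 2 library SDs, cut at about -5.5 in these data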
# Starred values were filed as active, the others as inactive; i = inactive; . = no result given.
SMILES,KCNQ2 enhance,KCNQ2 block
Cc1cc(C)c(C(=O)CN2C(=O)NC3(CCCCCC3)C2=O)cc1C,.,i
Cc1cccc(N2CCN(C(=O)c3ccc4c(c3)c(C)c(C)n4C)CC2C)c1 (centres undefined),-6.07,-6.07*
Oc1ccccc1CN1CCC(C(O)(c2ccccc2)c2ccccc2)CC1,.,i
O=C(c1ccc(Cl)c(Cl)c1)N1CCC(=O)N(C(COCc2cccc(Cl)c2)Cc2ccccc2)CC1 (centres undefined),-6.19,-6.19*
C[C@@]12C(=O)N(Cc3ccccc3)CC(=O)N1[C@H](/C=C/c1ccccc1)[C@@H]1C(=O)N(c3ccccc3)C(=O)[C@@H]12,0.94,i
COc1cc(-c2nnc(SCc3ccccc3Cl)o2)cc(OC)c1OC,-6.83,-6.83*
CC(C)n1nc(C(=O)Nc2ccccc2N2CCOCC2)c2ccccc2c1=O,.,i
O=c1cc(C(F)(F)F)[nH]c2c(OC(F)(F)F)cccc12,.,i
Cc1ccc2nc(C)c3c(c2c1)OC(C(C)(Cl)Br)C3 (centres undefined),-5.69,-5.69*
CCn1c(=O)[nH]c(=O)c2c(N)c(C(=O)c3cc(F)ccc3F)sc21,1.78,i
CN(C)S(=O)(=O)c1ccc(NC(=O)CN2CCC(Cc3ccccc3)CC2)cc1,4.32,i
Cn1cnc(S(=O)(=O)NC2CCN(Cc3ccccc3)CC2)c1,1.37,i
CC(=O)N1CCN(c2nc3ccc([N+](=O)[O-])cc3s2)CC1,.,i
COc1cc(CCCN2C(=O)C(=O)NC[C@H]2Cc2cccc3ccccc23)cc(OC)c1OC,9.64*,i
CC1=Nc2ccccc2N=C(NC(=O)CN2CCN(c3ccccc3)CC2)C1c1ccccc1 (centres undefined),-6.53,-6.53*
CCC(C)N(C(=O)COc1ccccc1C(=O)NCc1ccccc1)C1CCS(=O)(=O)C1 (centres undefined),.,i
CCOC(=O)c1cc2c(s1)-c1c(C)cccc1OC2,.,i
CCCc1nnc(SCC(=O)NC2CCCC2)n1CCOC,.,i
Cc1oc2c(cc(NS(=O)(=O)c3ccc(C(C)C)cc3)c3ccccc32)c1C(=O)O,-5.83,-5.83*
CC1CCCCN1C(=O)C1CCN(c2nc(-c3ccccc3)nc3c2CCC3)CC1 (centres undefined),.,i
Cc1ccc(S(=O)(=O)N(C)/N=C/c2ccc(N(C)C)cc2)cc1,.,i
O=S(=O)(N1CCOCC1)N1CCOCC1,0.54,i
COc1ccccc1-c1cc(C(=O)N2CCc3ccccc3C2)c2ccccc2n1,.,i
Cc1ccccc1N/N=C/c1c(C)nc2ccccn12,.,i
COC(=O)c1ccc(C(=O)NC2CCCc3c2cnn3-c2cc(F)cc(F)c2)nc1 (centres undefined),.,i
SMILES,KCNQ2 enhance,KCNQ2 block
COc1ccc(NC(=O)N(Cc2cccnc2)Cc2ccccc2Cl)c(OC)c1,-5.79,-5.79*
CC(=O)N(Cc1ccc(Br)cc1)c1cccc(C)c1C,-6.49,-6.49*
COc1ccc(N2CCN(S(=O)(=O)CCNC(=O)COc3cccc(OC)c3)CC2)cc1,0.78,i
CC(C)CC(NC(=O)C1CCC(C)CC1)C(=O)NCc1ccco1 (centres undefined),.,i
CC1=CC(C)C2(COC(=O)Nc3ccccc3)COC(C)C1C2C (centres undefined),.,i
COC(=O)C(NC(=O)c1ccccc1)=C1C=C(C)OC(C)=C1,5.01,i
CCOc1ccc(Cc2nnc(SCC(=O)Nc3c(C)cccc3C)[nH]c2=O)cc1,.,i
C/C(=N\NC(=O)COc1ccccc1-c1ccccc1)c1cccnc1,-6.4,-6.4*
COc1ccccc1NC(=O)Cn1ccn(-c2cccc3ccccc23)c(=O)c1=O,.,i
CNC(=S)N/N=C/c1cc(Br)cc(Br)c1O,7.01*,i
CC(C)(C)C(=O)NC1CCN(CC(=O)Nc2ccc3c(c2)OCO3)CC1,.,i
CCNCC(=O)N1c2ccccc2CCc2ccc(NC(=O)OCC)cc21,.,i
CCC(=O)Nc1c(C)cc(C)cc1Cl,1.21,i
CC(C)c1ccc(/C=C2\SC(=O)N(CC(=O)NC3CCS(=O)(=O)C3)C2=O)cc1 (centres undefined),0.6,i
Cc1cc(C)cc(NC(=O)Nc2ccc3c(c2)N(C)C(=O)CS3)c1,1.4,i
Cc1ccc(C(=O)c2ccc([N+](=O)[O-])cc2)cc1C,5.57*,i
Cc1sc2nc3c(C(=O)N4CCCC4)cc(C(=O)c4ccccc4O)cn3c(=O)c2c1C,-7.1,-7.1*
Nc1nonc1-n1nnc(C(=O)N/N=C/c2ccoc2)c1-c1ccccc1,.,i
O=C(c1cc(-c2ccccc2)nc2ccccc12)N1CCCC1,0.04,i
N#Cc1ccccc1CSc1nc2ccsc2c(=O)n1Cc1ccccn1,.,i
O=C(Nc1ccc2[nH]ccc2c1)c1ccccc1,1.99,i
COc1cccc(NS(=O)(=O)c2ccc(-n3cccn3)cc2)c1,0.77,i
CC(C)NC(=O)CSc1ccccc1C(=O)NNC(=O)Cn1ccc(C(F)(F)F)n1,.,i
Cc1ccc(C)n1-n1cnc2sc3c(c2c1=O)CCCCC3,-7.47,-7.47*
O=C(C1=C[C@H](C2CCCCC2)C[C@H](OCc2ccc(CO)cc2)O1)N1CCN(Cc2ccccc2)CC1,-6.71,-6.71*
SMILES,KCNQ2 enhance,KCNQ2 block
O=C(CSc1nccc(=O)[nH]1)Nc1cccc2ccccc12,.,i
CCOC(=O)COc1c(OC)cc(Cl)cc1C1Nc2ccccc2C(=O)N1c1ccccc1 (centres undefined),-5.62,-5.62*
Cc1onc(-c2c(F)cccc2Cl)c1C(=O)Nc1cccc(S(=O)(=O)NC2=NCCC2)c1,0.09,i
COc1ccc(S(=O)(=O)NNC(=O)Nc2ccc(C)cc2C)c(OC)c1,.,i
CCCCN(C(=O)/C=C/c1ccccc1)C1CCS(=O)(=O)C1 (centres undefined),0.07,i
Cc1ccc(-n2c(C)cc(C(=S)N3CCOCC3)c2C)cc1C,-7.4,-7.4*
CC(CN1CCCCC1)OC(=O)c1ccco1 (centres undefined),.,i
COc1ccc(CNC(=O)C[C@H]2C(=O)N(CCc3ccccc3)C[C@@H]2Cc2ccccc2)cc1,.,i
CCOC(=O)N1CCN(CCC(=O)c2ccc(Cl)cc2)CC1,-6.74,-6.74*
CCOc1cc(C)c(C(C)C)cc1S(=O)(=O)n1cnc(C)c1,8.66*,i
COc1nc(C)cc(C)c1S(=O)(=O)c1ccc(Cl)cc1,0.07,i
COc1cccc(NC(=O)CN(C)C(=O)c2cccnc2Sc2ccc(C)c(C)c2)c1,1.65,i
CCOc1ccc(NC(=O)CSc2nnnn2-c2ccc(C(N)=O)cc2)cc1,.,i
COC(=O)c1cn(NC(=O)Cc2ccc(Cl)cc2)c(=O)c2ccccc12,18.1*,i
COC(=O)c1c(C(=O)OC)c(-c2ccc(C(C)(C)C)cc2)n2c1CS(=O)C2 (centres undefined),-7.98,-7.98*
O=C(N1CCN(Cc2ccccc2)CC1)C12CC3CC(CC(C3)C1)C2,-5.61,-5.61*
Cc1cc(C)c(NC(=O)CN2CCN(c3ccccn3)CC2)c(C)c1,.,i
Cc1ccc(C(=O)NCC(c2ccco2)N2CCc3ccccc32)cc1C (centres undefined),-6.19,-6.19*
Cc1cccc(N=Nc2ccc(O)c3ncccc23)c1,6.93*,i
CCC(C)(C)n1nnnc1C(c1cc2cc(C)ccc2[nH]c1=O)N1CCCc2ccccc21 (centres undefined),33.7*,i
Cc1ccc(C(=O)Nc2cc(Cl)ccc2Oc2ccccc2)cc1[N+](=O)[O-],-6.14,-6.14*

# Assay outcomes deposited in PubChem by Johns Hopkins Ion Channel Center.
